In PubChem BioAssay (NCI):
Compounds without any hit were thinned out: in the full panel of roughly 79,000, 15% have a hit. Rule as the data show it: active = growth inhibition above about 70%; inactive = the rest.

What was measured:
[1] = NCI Yeast Anticancer Drug Screen. Data for the rad50 strain (AID 155);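 also: 0% = growth of vehicle-only cultures of the same strain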; conditions: S. cerevisiae rad50 strain growth inhibition; at 50.0 µM; active compounds read high
Procedure, shortened: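 A DNA repair-deficient yeast mutant serves as the test organism; compound-induced growth inhibition is calculated against vehicle-treated cells.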

[2] = NCI Yeast Anticancer Drug Screen. Data for the mec2-1 strain (AID 157); conditions: S. cerevisiae mec2-1 strain, at 50.0 µM, active compounds read high
Procedure, shortened: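 Yeast mec2-1 mutant treated with compound. Readout: growth inhibition vs vehicle controls.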

[3] = NCI Yeast Anticancer Drug Screen. Data for the sgs1 mgt1 strain (AID 161);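 also: 0% = growth of cultures given vehicle only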; conditions: S. cerevisiae sgs1 mgt1 strain, at 50.0 µM, active compounds read high
Procedure, shortened: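 Inhibition of yeast growth, normalised to vehicle-treated controls, is reported for a strain bearing genetic alterations in DNA damage repair.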

[4] = NCI Yeast Anticancer Drug Screen. Data for the cln2 rad14 strain (AID 165);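 also: 0% = growth equal to vehicle treated cultures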; conditions: S. cerevisiae cln2 rad14 strain, at 50.0 µM, active compounds read high
Procedure, shortened: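 cln2 rad14 yeast strain; compound exposure; growth inhibition read vs vehicle controls.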

[5] = NCI Yeast Anticancer Drug Screen. Data for the bub3 strain (AID 167); conditions: S. cerevisiae bub3 mutant strain, at 50.0 µM, active compounds read high
Procedure, shortened: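 Inhibition values come from growth of compound-treated mutant yeast normalised to vehicle-treated controls.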

[6] = NCI Yeast Anticancer Drug Screen. Data for the mlh1 rad18 strain (AID 175); conditions: S. cerevisiae mlh1 rad18 strain growth inhibition; at 50.0 µM; active compounds read high
Procedure, shortened: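 Yeast w/ defined DNA-repair lesions; compound exposure; growth vs vehicle controls → % inhibition.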

Measured: growth inhibition

OC1(c2ccccc2)c2ccccc2Oc2cc(Cl)ccc21 (stereo unspecified)
inactive: [1] 9.4% | [2] -0.85% | [3] 2.8% | [4] 10.3% | [5] 2.15% | [6] 45.8%

N#Cc1nc(C2CCC2)oc1N
inactive: [1] 2.3% | [2] 5.85% | [3] -15.3% | [4] 18.6% | [5] 1.55% | [6] -41.5%

CN(CC(=O)O)c1ncc2c(n1)-c1ccccc1SC2
inactive: [1] 20.5% | [2] 4.95% | [3] 5.15% | [4] 10.3% | [5] -14.3% | [6] -6.3%

CSc1ccc(OC(=O)C(C)NC(=O)C(CO)NC(=O)OCc2ccccc2)cc1 (stereo unspecified)
inactive: [1] 5.85% | [2] 1.55% | [3] -1.05% | [4] -2% | [5] -1.6% | [6] 15.2%

COc1ccc2[nH]c(-c3cccc(N(C)C)c3)cc(=O)c2c1
inactive: [1] -26.1% | [2] -8.1% | [3] -12.5% | [4] -3.95% | [5] -26% | [6] -70.6%

O=c1oc2ccccc2c(N2CCCCC2)c1Cl
inactive: [1] 1.6% | [2] 40.6% | [3] 12.3% | [4] 22.1% | [5] 17.6% | [6] 15%

CCN(CC)C(=O)Oc1cc(C)c([N+](C)(C)C)cc1C(C)C
inactive: [1] 10.1% | [2] 6.7% | [3] 13.2% | [4] 17.8% | [5] 24.6% | [6] -27.7%

CCCCCOC(=O)CC(CC(=O)OCCCCC)C(=O)OCCCCC
inactive: [1] 14.3% | [2] 5.15% | [3] 14% | [4] -3.8% | [5] -28.6% | [6] 1.75%

CC(=O)OCC1OC(OC(C)=O)C(NC(=O)c2ccc(Br)cc2)C(OC(C)=O)C1OC(C)=O (stereo unspecified)
inactive: [1] 42.1% | [2] 19.4% | [3] 39.5% | [4] 19.6% | [5] -1.1% | [6] 31.8%

Nc1cccc2c(O)cc(S(=O)(=O)O)cc12
inactive: [1] -1.35% | [2] -19.2% | [3] 7.6% | [4] -10.7% | [5] -0.4% | [6] 21.6%

Cc1cc(C)c2ccccc2n1
inactive: [1] -6.45% | [2] -30.4% | [3] -8.2% | [4] -3.4% | [5] -5.1% | [6] 18.1%

CC12CCC(C(Br)C1=O)C2(C)CBr (stereo unspecified)
inactive: [1] -9.8% | [2] 5.75% | [3] 20.4% | [4] 23.8% | [5] 9% | [6] -0.7%

O=S1(=O)OC(c2ccc(O)cc2)(c2ccc(O)cc2)c2ccccc21
inactive: [1] 31.6% | [2] -25.9% | [3] 3.1% | [4] 9% | [5] -11.9% | [6] 18.6%

COc1cc(C[C@H]2C(=O)OCC2Cc2ccc(OC)c(OC)c2)ccc1O (stereo partly specified)
inactive: [1] -39.1% | [2] -60.6% | [3] -26.9% | [4] -5.2% | [5] 2.05% | [6] -22.3%

C=CCCCOC(C)=O
inactive: [1] 5.1% | [2] -10.9% | [3] 12.5% | [4] 4% | [5] 11.9% | [6] 1.8%

O=C(NN=C1CCCCC1)c1ccccc1
inactive: [1] -6% | [2] -10.1% | [3] -9.9% | [4] -25.8% | [5] -17.4% | [6] 0.2%

NC(=O)C(Cc1ccccc1Cl)c1ccccc1 (stereo unspecified)
inactive: [1] -7.6% | [2] -2.9% | [3] -2.75% | [4] -43% | [5] -8.35% | [6] 12.7%

CC(C)NC(=O)c1ccccc1S(=O)c1ccccc1C(=O)NC(C)C
inactive: [1] -16.4% | [2] 3.45% | [3] 8.15% | [4] 11.3% | [5] 5.05% | [6] 7.25%

O=C1Nc2ccccc2CS1
inactive: [1] 0.55% | [2] -4.9% | [3] -2.1% | [4] -5.85% | [5] 6.95% | [6] -1.05%

COc1cc(OC)c(OCc2ccccc2)c(OC)c1
inactive: [1] 12.2% | [2] 0.25% | [3] -0.25% | [4] 2.45% | [5] -2.5% | [6] -17.2%

O=C(O)c1cc(=O)[nH]c(SCc2ccc(Cl)cc2Cl)n1
inactive: [1] -14.4% | [2] 14.5% | [3] -7.05% | [4] -10.2% | [5] 9.6% | [6] -1.35%

O=[N+]([O-])c1ccc(OCCO)c([N+](=O)[O-])c1
inactive: [1] 6.75% | [2] -5.85% | [3] -22.4% | [4] -11.5% | [5] -0.15% | [6] 10%

CN(C)CCCCCCNCCC#N
inactive: [1] 21.2% | [2] -27.8% | [3] -8.4% | [4] -8.85% | [5] -28.4% | [6] -1.6%

Nc1nc(Cl)c2nc(Cl)n(C3OC(CO)C(O)C3O)c2n1 (stereo unspecified)
inactive: [1] -7.1% | [2] 1.75% | [3] -8.7% | [4] -16% | [5] 4.5% | [6] -4.25%

O=c1cc(NC(c2ccccc2)c2ccccc2)[nH]c(=O)[nH]1
inactive: [1] -5.25% | [2] 22.1% | [3] 8.95% | [4] -10.4% | [5] 19.1% | [6] 27.6%

COc1ccc(C(=O)/C(Br)=C\C(=O)O)cc1
inactive: [1] 16.8% | [2] 24.4% | [3] 5.4% | [4] 28.6% | [5] 23.9% | [6] 7%

COc1ccccc1Cn1nc(OC)c2cc([N+](=O)[O-])ccc21
inactive: [1] 27.6% | [2] 30.6% | [3] -6.1% | [4] 2.05% | [5] -17.9% | [6] -64.7%

CCOC(=O)CCCl
inactive: [1] 24% | [2] 15.6% | [3] -2.95% | [4] 30.2% | [5] 31.3% | [6] 12.8%

CC1CCOCCCOC(=O)CCOCCC(=O)OCCCOCCCOC(=O)CCOCCC(=O)O1 (stereo unspecified)
inactive: [1] 0.7% | [2] 2.4% | [3] 5% | [4] 15.9% | [5] -5.95% | [6] -4.45%

N#CC(C#N)=C(N)/C(C#N)=C/c1ccc2ccccc2n1
inactive: [1] -0.25% | [2] -11.2% | [3] -5.75% | [4] 12.8% | [5] -5.45% | [6] -12.2%

CC1(C)OC(CP(=O)(c2ccccc2)c2ccccc2)C(CP(=O)(c2ccccc2)c2ccccc2)O1 (stereo unspecified)
inactive: [1] 23.1% | [2] 13.1% | [3] 15.4% | [4] 18.2% | [5] -2.2% | [6] 13.2%

CCO/C=C\C(OCC)OCC
inactive: [1] 3.55% | [2] -8.95% | [3] 3.1% | [4] -15.2% | [5] 18.2% | [6] -0.6%

Cc1cccc(N=Nc2c(C)nc(N)nc2C)c1C
inactive: [1] 4.35% | [2] 6.55% | [3] 2.1% | [4] -37.6% | [5] -13.6% | [6] 6.75%

CN(Cc1nc2c(N)nc(N)nc2nc1N)c1ccc(C(=O)NC(CCC(=O)O)C(=O)O)cc1 (stereo unspecified)
inactive: [1] 7.65% | [2] 42.2% | [3] 22.3% | [4] -7.4% | [5] -1.95% | [6] -26.1%

CN1CCc2sccc2C(c2ccccc2)O1 (stereo unspecified)
inactive: [1] 0.75% | [2] 16.1% | [3] -3.8% | [4] 0.65% | [5] 17.2% | [6] -3.4%

O=C(Nc1cc([N+](=O)[O-])ccc1Cl)c1ccc(F)cc1
inactive: [1] 13.2% | [2] 6.4% | [3] 14.6% | [4] 17.8% | [5] 28.9% | [6] 19.8%
